The values that follow come from PubChem BioAssay (EPA / NIEHS).

Molecules are shown by their SMILES. The source made the active and inactive calls. How the source made its calls: active means hit-call score of the fitted dose curve at least 0.9, where 1 is the maximum; inactive means score below 0.9.

Read-out in the assay: Paternally Expressed 10 (PEG10), PEG10 (gene 23089)
Kind of assay: LTEA_HepaRG_PEG10: Life Technologies and Expression Analysis (LTEA) Assay for Paternally Expressed 10 (PEG10) using HepaRG (AID 2283520).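 On AC50: PEG10 transcript by qRT-PCR normalised to ACTB GAPDH and POLR2A.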 The settings on record: mRNA level, 48 h; actives raise or lower the signal. The protocol: LTEA_HepaRG is a cell based, multiplexed-readout assay that uses HepaRG, a human liver cell line, with measurements taken at 48 hours after chemical dosing on a 96-well plate.LTEA_HepaRG_PEG10 is one of 102 assay component(s) measured in the LTEA HepaRG cell culture assay. It is a marker of Cell proliferation, survival, death.Data from the assay component LTEA_HepaRG_PEG10 was analyzed into 1 endpoint. This assay endpoint, LTEA_HepaRG_PEG10, was analyzed with bidirectional fitting relative to DMSO as the negative control and baseline of activity. Using a type of inducible reporter, measures of mRNA induction for gain or loss-of-signal activity can be used to understand regulation of transcription factor activity. To generalize the intended target to other relatable targets, this assay endpoint is annotated to the dna binding intended target family, where the subfamily is xenobiotic metabolism.
A total of 1060 chemcials from the ToxCast library were tested in eight-point concentration-response experiments. Cell culture and cytotoxicity assays were conducted at Thermo Fisher Scientific's Custom Services facility (Madison, WI). A single lot of human HepaRG cells (Thermo Fisher Scientific, Frederick, MD) was used for the cell culture experiments. 96-well format collagen type I coated plates of human HepaRG cells were prepared using established methods. Briefly, cryopreserved HepaRG cells were thawed, plated at a density of approximately 100,000 cells/well in HepaRG Thaw, Plate, and General Purpose media (HPRG770, Thermo Fisher Scientific), and incubated for 48 hours. 0.5% DMSO was selected as vehicle control to balance the requisite need of DMSO in HepaRG cultures to maintain differentiation (for example, baseline metabolism, proportions of hepatocytes vs. cholangiocytes), while enabling further hepatic receptor pathway activation (for example, PXR and CAR) in response to chemical exposure. 48 hours after plating, the culture medium was replaced with HepaRG Serum-Free Incudtion Media. Cells were exposed to each test chemical in duplicate and maintained in CO2 incubators for another 48 hours. Chemical plates were thawed to room temperature and 200x concentrations of treatment groups were prepared. 8-point conentration-reponse curves were made with the highest exposure at 100 uM, followed by half-log dilutions, all in 0.5% DMSO. Each test plate contained variouse controls, induction positive controls (1mM phenobarbital), cytotoxicity positive controls ([…] aflatoxin B1), vehicle controls (0.5% DMSO), and total lysis controls (0.5% DMSO). Cell morphology images were taken using an Essen IncuCyte FLR automated microscope, with six 96-well plates imaged in about 24 minutes. Images were captured and exported and JPEG files. Spent culture media was transfered to black-well plates for the LDH assay, and remaining media was sorted at -80 C for later use. Cells were treated with RLT buffer and frozen until shipped for gene expression analysis. Total RNA was isolated from the cell suspension in 75 uL of Buffer RLT (Qiagen, Germantown, MD 20874) by Quintiles/Expression Analysis (Durham, NC) using a custom isolation procedure. Total RNA from each plate well was transferred to a preamplification plate. Fluidigm's 96.96 Dynamic ArrayTM (Fluidigm, Amsterdam, the Netherlands) technology was used for gene expression analyses by quantitative reverse transcription polymerase chain reaction (qRT-PCR, performed by Quintiles/Expression Analysis, Durham, NC)89. Standard TaqManTM Assays (Applied Biosystems/ThermoFisher Scientific, Foster City, CA) were used to assess the expression of 93 genes selected based on their selectivity and sensitivity to important hepatic receptors known to be modulated by environmental chemicals; importance in human hepatocyte functionality; and hepatotoxicity. […]
Take `Clc1cccc(Cl)c1`: the outcome was inactive.

As for `Oc1c(Cl)cc(Cl)cc1Cl`, the compound was called inactive.

In the case of `CC(C)O.CC(C)O.OCCN(CCO)CCO.OCCN(CCO)CCO.[Ti]`, the result was inactive.

`COc1ccccc1N`: the call was inactive.

Regarding `Clc1cccc(Cl)c1Cl`, the result was inactive.

Take `CCCCCCCCCCCCc1cccc(S(=O)(=O)O)c1`: the compound was called inactive.

In the case of `CN(C)C(=S)S`, the compound was classed as inactive.

Consider `OCCN(CCO)CCO`, for which the result was inactive.

In the case of `Oc1cc(Cl)c(Cl)cc1Cl`, the result was inactive.

`CC(C)(C)c1ccccc1O`: the result was inactive.

For `O=C(N[C@H]1CN2CCC1CC2)c1ccc2c(c1)OCCO2`, the outcome was inactive.

As to `N#Cc1cccnc1`, the call was inactive.

On to `Cc1cc(C)cc(C)c1`, for which the result was inactive.

On to `O=C(O)C1(c2ccc3c(c2)OC[C@H](Cc2ccc(-c4ccccc4)cc2)[C@H]3O)CCCC1`, for which the AC50 (as a rule, the midpoint of the concentration-response curve, whichever way the signal moves) was 50 µM (active).
